Assay outcomes: PubChem BioAssay, Broad Institute
Only a selection was taken, and hits are over-represented in it overall.
ROS inducer: inducers of reactive oxygen species in cancer cells. 2% of 46,000 active. U2OS ROS induction, H2DCF-DA fluorescence. AID 624156. ROS induction (% of piperlongumine), % at 10 µM; in the data active means ROS induction above about 79%, passing the limit was not always enough;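 further: 0% = DMSO vehicle median and 100% = reference compound median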
The depositor's hits bear a star.

SMILES	ROS inducer
Cc1ccc(NC(=O)CSc2nnc(-c3ccc(C(C)(C)C)cc3)o2)c(C)c1	0
CCOc1ccccc1NC(=S)NCC(C)CSc1ccc(C)cc1 (stereo not given)	13
CSc1nnc2c(n1)OC(C1CC=C(C)CC1)Nc1ccccc1-2 (stereo not given)	103*
C[C@@H]1CN([C@H](C)CO)C(=O)Cc2cc(NC(=O)Nc3ccccc3)ccc2O[C@@H]1CN(C)CC1CCCCC1	-9
COc1ccc(C(=O)NCCc2nc3ccccc3[nH]2)cc1OC	-2
C[C@H]1CN([C@@H](C)CO)C(=O)Cc2cc(NS(=O)(=O)c3ccc(Cl)cc3)ccc2O[C@@H]1CN(C)S(=O)(=O)c1ccc(Cl)cc1	84*
C[C@H](CO)N1C[C@H](C)[C@H](CN(C)C(=O)Nc2cccc3ccccc23)Oc2ccc(NC(=O)Nc3ccc(C(F)(F)F)cc3)cc2CC1=O	-7
CNC(=O)CS(=O)(=O)c1cn(CC(=O)N2CCCC2)c2ccccc12	8
Cc1cc(C(=O)Nc2cccc3c2O[C@@H](CN(C)Cc2ccc(-c4ccccc4)cc2)[C@@H](C)CN([C@H](C)CO)C3=O)n(C)n1	20
COc1ccc(C(=O)Cn2c3ccccc3n3nc(-c4ccccc4)nc23)cc1OC	-3
COc1ccc2c(Sc3ccc(Cl)cc3)c(C(=O)N(C)Cc3ccccc3)[nH]c2c1	-15
Cc1ccc(S[C@]2(C(=O)NC(C)C)CC(=O)N(C3CCCCC3)[C@@H]2c2ccc(CO)cc2I)cc1	201*
CCN(CC(=O)Nc1cccc(C)c1)S(=O)(=O)c1ccc(Br)cc1	131*
COc1ccc(C(=O)Cn2ccnc2C(=O)NCCc2ccc(Cl)cc2)cc1	30
C[C@H](CO)N1C[C@H](C)[C@H](CN(C)C(=O)Nc2ccc(C(F)(F)F)cc2)Oc2ccc(NC(=O)Nc3cccc4ccccc34)cc2C1=O	29
C[C@H](CO)N1C[C@H](C)[C@@H](CN(C)Cc2ccc(Cl)c(Cl)c2)Oc2c(NC(=O)c3ccc(-c4nccs4)cc3)cccc2C1=O	97*
COC(=O)c1cc(NC(=O)c2cccc(Cl)c2)cc(C(=O)OC)c1	-7
CNC[C@@H]1Oc2ccc(NS(=O)(=O)c3c(C)noc3C)cc2CC(=O)N([C@H](C)CO)C[C@@H]1C	-6
C[C@@H]1CN([C@@H](C)CO)C(=O)Cc2cc(NC(=O)Cc3cn(C)c4ccccc34)ccc2O[C@@H]1CN(C)Cc1ccc(Oc2ccccc2)cc1	122*
COc1cc2c(cc1OC)CN(C(=O)[C@H]1[C@@H]3C(=O)O[C@@H](c4ccccc4)[C@@H](c4ccccc4)N3[C@@H](c3ccc(OCCO)cc3)[C@]13C(=O)Nc1ccc(C#CC4(O)CCCCCC4)cc13)CC2	6
O=C1CC(c2ccccc2)=Nc2ncccc2N1	5
CCOC(=O)C1CCN(C(=S)NC2Cc3ccccc3C2)CC1	2
Cc1[nH]c(-c2ccc(F)cc2)cc1C(=O)NCCc1ccc(S(N)(=O)=O)cc1	37
CCOC(=O)C1(NC(=S)N2CCOCC2)Sc2cc(C)ccc2NC1=O (stereo not given)	6
CNC(=O)Nc1ccc(C(=O)OC)cc1	-14
SMILES	ROS inducer
COc1ccccc1OCCOc1ccc(-c2nc3sc4c(c3c(=O)[nH]2)CCCC4)cc1	8
NNC(=O)CCCNc1ccc(Cl)cc1	-7
CCN1CCN(C(=O)C2CCN(S(=O)(=O)c3ccc4c(c3)nc(C)n4C3CCCC3)CC2)CC1	-18
CC(=O)Nc1ccc(Nc2ncnc3c2c(-c2ccccc2)cn3-c2cccc(C)c2)cc1	97*
C[C@@H]1CN([C@H](C)CO)C(=O)c2cc(NC(=O)Cc3cn(C)c4ccccc34)ccc2O[C@H]1CN(C)Cc1ccc(-c2ccccc2)cc1	58
CC(C)(C)c1ccc(C(=O)N2CCN(c3ccc([N+](=O)[O-])c(NCc4cccnc4)c3)CC2)cc1	106*
CC(C)c1ccc(Nc2nc(N3CCCCC3)nc(N3CCCCC3)n2)cc1	3
c1ccc(-c2nsc(N3CCOCC3)n2)cc1	10
Cc1noc(C)c1S(=O)(=O)Nc1cccc2c1O[C@H](CN(C)S(=O)(=O)c1ccc(Cl)cc1)[C@H](C)CN([C@@H](C)CO)C2=O	103*
CCOc1ccc(CCNC(=O)Cn2ncn3nc(-c4cccs4)cc3c2=O)cc1OCC	-10
O=C(COc1nnc(SCCS(=O)(=O)c2ccc(F)cc2)n1C1CC1)c1ccc(F)cc1	-3
COc1ccc(CCNC(=O)[C@@]2(Sc3ccc(C)cc3)CC(=O)N(C(C)C)[C@@H]2c2ccc(CO)cc2I)cc1	20
Cc1oc2c(c1C(=O)NCCCn1ccnc1)C(=O)c1ccccc1C2=O	53
Cc1ccc(C(=O)Nc2cccc(-c3nc4ccccc4o3)c2)cc1	8
CCOC(=O)Cc1csc(NC(=O)c2ccccc2)n1	1
COc1ccc(S(=O)(=O)n2nccc2-c2ccc(-c3cccs3)s2)cc1OC	11
C[C@H](CO)N1C[C@H](C)[C@H](CN(C)Cc2ccc(C(F)(F)F)cc2)Oc2c(NC(=O)c3ccc(-c4nccs4)cc3)cccc2C1=O	24
O=C(O)c1cc(-c2ccccc2)nc2ccccc12	2
COc1ccc(NC(=O)CC2C(=O)NCCN2C(=O)c2ccc(C(C)(C)C)cc2)cc1 (stereo not given)	-5
C[C@H](CO)N1C[C@H](C)[C@H](CN(C)Cc2ccncc2)Oc2ccc(NC(=O)CCCCCC(=O)Nc3ccccc3N)cc2CC1=O	16
CC(=O)Nc1cc(C(=O)N2CC=C(c3ccccc3)CC2)ccc1Sc1ccc(Cl)cc1	13
Cc1cc(C(=O)N2CCN(Cc3ccccc3)CC2)n[nH]1	-14
O=C(CSc1nc2ccsc2c(=O)n1Cc1ccccn1)c1ccccc1	5
